# Compound activity from PubChem BioAssay.
# YB-1 expression: YB-1 expression inhibition; U2OS, qRT-PCR YB-1 vs CDIP delta delta Cp, 16 h; active compounds read high; zero = DMSO, each unit about twofold; delta delta Cp (YB-1 minus CDIP) (no concentration beside the values); 30,000 compounds, 0.37% hits;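 active = delta delta Cp rounded down to an integer at or above 3, about 3 SD of DMSO wells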;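 also: higher means less YB-1 transcript or more CDIP transcript relative to DMSO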
# NOMO-1 viab: STK33 inhibitor candidate reducing NOMO-1 cell viability. NOMO-1 AML viability, CellTiter-Glo luminescence, 72 h. inhibition, % (test concentration not listed). 37,000 compounds, 7.5% hits. AID 2330; in the data active = inhibition above about 80%; inconclusive = no clear call, values can overlap the other calls
# PD-1 reverse act: activators reversing PD-1 mediated T-cell inhibition; 29,000 tested, under 10 active; primary human CD4 T cells, PD-L1 beads, CellTiter-Glo 96 h; activation, % (no concentration beside the values); call rule not given here
# MITF inhib: inhibitors of MITF. AID 2240. 37,000 compounds, 0.28% hits. inhibition, % (no concentration beside the values). TRPM1 promoter luciferase, luminescence, 24 h; in the data active = inhibition above about 85%; inconclusive = no clear call, values can overlap the other calls; inactive = below about 68%;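 also: human melanocyte line stably carrying TRPM1 promoter luciferase reporter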
# Shh pathway inh: blocks Sonic Hedgehog signaling; Shh-LIGHT2 Gli-luciferase reporter, 30 h; inhibition, % (no concentration beside the values); 22,000 compounds, 2.1% hits;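 active = mean inhibition across valid replicates above about 65%, limit read from the data; inconclusive = mean under the limit, yet half or more replicates past it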;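 also: pathway switched on by Shh-conditioned medium diluted 1 in 25 in low serum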
# Hits are given with their value; n = inactive; u = inconclusive; x = no result given; ! = not confirmed by another sample. In the library only some 7.4% were active in any assay of this set; here they are far more common.
SMILES,YB-1 expression,NOMO-1 viab,PD-1 reverse act,MITF inhib,Shh pathway inh
CCOc1ccc(Nc2nc3cc(C)ccc3cc2C)cc1,n,n,n,n,n
CC1CC[C@@]2(OC1)O[C@H]1CC3C4CC=C5C[C@@H](O[C@@H]6O[C@H](CO)[C@@H](O[C@@H]7O[C@@H](C)[C@H](O)[C@@H](O)[C@H]7O)[C@H](O)[C@H]6O[C@@H]6O[C@@H](C)[C@H](O)[C@@H](O)[C@H]6O)CC[C@]5(C)C4CC[C@]3(C)[C@@]1(O)[C@@H]2C (some centres not stated),n,119,n,n,80
COc1ccc(S(=O)(=O)N(CCO)c2ccccc2CN(C)C/C=C/c2ccc(Cl)cc2)cc1,n,83,n,n,n
CCn1c(SCC(=O)Nc2ccc(Cl)c(Cl)c2)nnc1-c1cc2cccc(OC)c2o1,x,100,x,n,x
C[C@@H]1CN([C@@H](C)CO)C(=O)c2cccc(NC(=O)Nc3ccc(C(F)(F)F)cc3)c2O[C@H]1CN(C)Cc1ccccc1,n,103,n,n,n
Cc1noc(C)c1NC(=O)N(C)C[C@H]1Oc2ccc(NC(=O)CCN3CCOCC3)cc2CC(=O)N([C@@H](C)CO)C[C@H]1C,n,n,n,n,66.5
COc1ccc(C(=O)CSc2nnc(-c3ccc(OC)c(OC)c3)n2-c2ccc(C)cc2)cc1,x,n,x,n,x
CCN(CC)C(=S)SSC(=S)N(CC)CC,n,140.8,n,n,n
C[C@H]1CN([C@@H](C)CO)C(=O)Cc2cc(NC(=O)Cc3cn(C)c4ccccc34)ccc2O[C@H]1CN(C)Cc1ccc(C(=O)Nc2ccccc2N)cc1,n,120,n,n,x
COc1ccc(CN(C)C[C@H]2Oc3ccc(NC(=O)Nc4cccc5ccccc45)cc3C(=O)N([C@H](C)CO)C[C@@H]2C)cc1,n,n,n,n,n
CCn1c(Sc2ncnc3c2sc2nc(C)cc(C)c23)nnc1-c1cccs1,n,104,n,n,x
CCc1ccc(-n2c(SCC(=O)Nc3cccc(C)c3)nnc2-c2ccccc2)cc1,x,n,n,n,x
C[C@H](CO)N1C[C@H](C)[C@H](CN(C)Cc2ccccc2)Oc2ccc(NC(=O)Nc3ccc(C(F)(F)F)cc3)cc2CC1=O,n,u,n,n,n
COC(=O)COc1cccc(NC(=O)c2ccc(Cl)cc2)c1,x,114,x,n,x
COc1ccc(S(=O)(=O)Nc2ccc3c(c2)CC(=O)N([C@H](C)CO)C[C@@H](C)[C@@H](CN(C)Cc2ccc(C(=O)Nc4ccccc4N)cc2)O3)cc1,n,92,n,n,x
C[C@H]1CN([C@@H](C)CO)C(=O)Cc2cc(NC(=O)Nc3ccccc3)ccc2O[C@H]1CN(C)Cc1ccc(C(F)(F)F)cc1,n,127,x,n,n
C[C@H](CO)N1C[C@H](C)[C@H](CN(C)S(=O)(=O)c2ccc(Cl)cc2)Oc2c(NS(=O)(=O)c3ccc(F)cc3)cccc2C1=O,n,n,x,n,69.6
CN1CCN(CCCN2c3ccccc3Sc3ccc(C(F)(F)F)cc32)CC1,n,112!,x,n,n
C[C@@H]1CN([C@H](C)CO)C(=O)Cc2cc(NC(=O)Cc3cn(C)c4ccccc34)ccc2O[C@@H]1CN(C)Cc1ccc(C(=O)Nc2ccccc2N)cc1,n,n,n,n,x
CCOC(=O)c1c(NC(=S)NC(=O)c2ccc3c(c2)OCCO3)sc(C(=O)OC)c1C,x,n,n,n,x
Cc1ccccc1-c1nnc(SCC(=O)Nc2ccc(C(C)C)cc2)n1C,x,n,n,n,x
COc1ccc(CCN=Cc2ccc3c(c2)OCO3)cc1OC,n,n,n,n,n
COc1ccc(C[C@H](N)C(=O)N[C@H]2[C@@H](O)[C@H](n3cnc4c(N(C)C)ncnc43)O[C@@H]2CO)cc1,n,120,x,102,85
C=C1C(=O)O[C@H]2C[C@H](C)[C@@H]3CC(=O)C(C)=C3C[C@H]12,n,117,n,n,n
COc1ccc(S(=O)(=O)Nc2ccc3c(c2)CC(=O)N([C@H](C)CO)C[C@H](C)[C@H](CN(C)Cc2ccc(-c4ccccc4)cc2)O3)cc1,n,88,x,n,x
SMILES,YB-1 expression,NOMO-1 viab,PD-1 reverse act,MITF inhib,Shh pathway inh
CC(=O)Nc1nonc1-c1nc2ccccc2n1Cc1ccccc1Br,x,115,n,n,x
Cc1ccc(C(=O)O)cc1NC(=O)CCN1C(=O)c2ccccc2C1=O,x,n,x,n,x
C=C1C(=O)O[C@H]2[C@H]1[C@@H](OC(=O)C(C)CO)C[C@@]1(C)[C@H](O)CCC(=O)[C@H]21 (some centres not stated),n,x,x,x,u
O=[N+]([O-])c1cc(C(F)(F)F)ccc1Sc1nnc(CCCO)n1-c1ccccc1,x,n,n,n,x
CCn1c2ccccc2c2cc(NS(=O)(=O)c3ccccc3)ccc21,n,136,n,n,x
CS(=O)(=O)N(CC(=O)Nc1ccc(C(F)(F)F)cc1)c1ccc(Oc2ccccc2)cc1,x,109,n,n,x
NC(N)=NS(=O)(=O)c1ccc(N=Cc2ccccc2O)cc1,n,n,n,n,n
O=c1c2ccccc2n(Cc2ccc(Cl)cc2)c(=O)n1Cc1ccc(Cl)cc1,n,n,n,n,x
Cc1cc(C)c(OCC(=O)Nc2ccccc2-c2nc3ccccc3s2)c(Br)c1,x,n,x,n,x
Cc1ccc(S(=O)(=O)Nc2cccc3c2O[C@H](CN(C)Cc2ccc(Oc4ccccc4)cc2)[C@@H](C)CN([C@@H](C)CO)C3=O)cc1,n,n,n,n,n
C=CCN1C(=O)C(O)(CC(=O)c2ccc(C)o2)c2ccccc21 (configuration not stated),x,n,x,n,x
C=C1C(=O)O[C@@H]2/C=C(/C)[C@@H]3C/C=C(/C[C@@H](OC(=O)/C(=C/CO)CO)[C@@H]12)C[C@@](O)(C(C)C)C(=O)O3,n,107,n,n,u
O=C(CSc1nc2ccccc2s1)Nc1ccc(Cl)c(C(F)(F)F)c1,x,n,n,n,x
COC(=O)C1=C(C)Nc2ncnn2C1c1ccccc1[N+](=O)[O-] (configuration not stated),x,n,n,n,x
Cc1ccc(S(=O)(=O)Nc2ccc3c(c2)CC(=O)N([C@@H](C)CO)C[C@H](C)[C@@H](CN(C)Cc2ccc(Cl)c(Cl)c2)O3)cc1,n,128,n,n,u
Cc1cccc(C(=O)Nc2ccc3[nH]c(=O)[nH]c3c2)c1,n,n,n,n,x
Cc1cccc(NC(=O)c2ccc(OC(C)C(=O)Nc3ccccc3C(F)(F)F)cc2)c1C (configuration not stated),x,113,n,n,x
CCn1c2ccccc2c2cc(NC(=O)CSc3nnnn3-c3ccccc3)ccc21,x,n,x,n,x
CCc1nnc2sc(-c3ccc(N)cc3)nn12,n,n,n,n,n
C[C@@H]1CN([C@@H](C)CO)C(=O)c2cc(NC(=O)Nc3ccc(F)cc3)ccc2O[C@@H]1CN(C)C(=O)Nc1ccc(C(F)(F)F)cc1,n,105,n,n,n
Cc1c(NC(=O)COc2ccc(C(C)C)cc2)cccc1C(=O)O,x,n,n,n,x
